Test results: PubChem BioAssay AID743158 (Broad Institute, 2013)
Results with a measured potency or affinity are listed apart. Unmarked numbers belong to inactive results. Active and inactive are the calls of the source.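 The calls were made as follows: active = cell killing with a fitted half-maximal concentration at most twice the top valid dose tried; inconclusive = flat fit between -70 and -30 percent, or an invalid fit; inactive = the rest.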

test: viability loss in A549 lung cancer cells – cell-based, CellTiter-Glo luminescence, dry powder, set 5, cytotoxicity control, dose response (AID 743158); details: CellTiter-Glo ATP luminescence, 72 h; series mostly up to 26 µM; activity change, negative = cytotoxicity: at the top concentration

Structure (SMILES)	outcome	activity change, negative = cytotoxicity
Cc1ccc(OCCn2c(=S)[nH]c3ccccc32)c(C(C)C)c1	inactive	–
CCOc1ccc(OCCn2c(=S)[nH]c3ccccc32)cc1	–	-5.18%
S=c1[nH]c2ccccc2n1CCOc1ccc(Cl)cc1	–	21.4%
CCOC(=O)c1c(NC(=O)CN2CCN(C)CC2)sc(C)c1-c1ccc(C)cc1	–	1.65% [at 12 µM]
Cc1ccc(OCCn2c(SCCO)nc3ccccc32)c(C(C)C)c1	–	-1.14%
CCOC(=O)c1c(-c2ccc(F)cc2)csc1NC(=O)CN1CCN(CC)CC1	–	7.96%
c1ccc(OCCn2cnc3ccccc32)cc1	–	-5.44%
Cc1ccc(OCCn2c(=S)[nH]c3ccccc32)cc1	–	-5.22%
Cc1ccc(OCCn2c(C)nc3ccccc32)cc1	–	15.3%
Fc1cccc2c1[nH]c(=S)n2CCOc1ccccc1	–	22.4%
Cc1cccc(OCCn2c(=S)[nH]c3cc(C(F)(F)F)ccc32)c1	–	-7.82%
Cc1ccc2c(c1)[nH]c(=S)n2CCOc1ccccc1	–	22.8%
Cc1ccc(C(C)C)c(OCCn2c(=S)[nH]c3ccccc32)c1	–	-4.67% [at 12 µM]
S=c1[nH]c2ccccc2n1CCOc1ccccc1	–	-11.1%
COC(=O)C1=C(C)N(Cc2ccccc2)C(=S)NC1c1ccc(Br)cc1 (stereo not given)	–	11.9%
S=c1[nH]c2cccc(Cl)c2n1CCOc1ccccc1	–	3.73%
Cc1ccccc1OCCn1c(=S)[nH]c2ccccc21	–	6.12%
COC(=O)C1=C(C)N(Cc2ccc(Br)cc2)C(=S)NC1c1ccc(F)cc1 (stereo not given)	–	14.4%
COC(=O)C1=C(C)N(Cc2ccc(F)cc2)C(=S)NC1c1cccc(F)c1 (stereo not given)	–	12.2%
O=c1[nH]c2ccccc2n1CCOc1ccccc1	inactive	–
